Screening data as filed in PubChem BioAssay.
KB-3-1 tox = KB-3-1 parental cell cytotoxicity. KB-3-1 viability, CellTiter-Glo ATP luminescence, 72 h. Potency, µM (titrated, usually from 46.1 µM), usual class: cytotoxic. hit rate 1.4% among 400,000. AID 1347075; further: potency means the concentration at half of the fitted maximal effect; nearly all actives have a fitted effect of over 60% in size
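Using CellTiter-Glo luminescence, growth of non-resistant KB-3-1 adenocarcinoma cells is assessed 72 h after pin-tool compound addition at 37 °C. Normalized responses across the concentration series yield fitted curves.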
HT1080NT lethal = kills 2HG-producing HT-1080-NT fibrosarcoma cells. HT-1080-NT fibrosarcoma viability, CellTiter-Glo ATP luminescence, 48 h. Potency, µM (doses to about 46.1 µM), without a hit: at the top dose activity, negative = less viability, actives largely listed as cytotoxic. hit rate 1.6% among 360,000;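 further: NT is the 2HG producing partner of a matched IDH1 knockdown line; potency means the concentration at half of the fitted maximal effect; 0% = DMSO-treated cells and -100% = media-only wells without cells; nearly all actives have a fitted effect of over 55% in size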
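A 48-hour cytotoxicity screen used HT-1080-NT cells plated 2 hours before compound delivery. ATP-based CellTiter-Glo luminescence measured viability, normalized to DMSO and no-cell controls.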
IL1B secr inh = inflammasome signaling inhibition, IL-1 beta readout. THP-1 LPS/ATP IL-1B secretion, AlphaLISA, 16 h; hits give low values. activity change, % at 57.5 µM. hit rate 4.7% among 360,000. AID 743279; in the data active means activity change below about -50%; inconclusive means mostly about -30% to -49%
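THP-1 cells pretreated 1 hr with compounds (up to 57.5 uM final), then stimulated with LPS (250 ng/mL final) plus ATP (1.25 mM final); secreted IL-1B measured by AlphaLISA after 16 hr, decreased signal indicating inhibition.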
HT1080 IDH1KD tx = HT-1080 IDH1 knockdown cell toxicity (counter line) | hit rate 2% among 360,000 | HT-1080 IDH1 knockdown viability, ATP luminescence, 48 h | Potency, µM (titrated, usually from 46.1 µM), inactives show at the highest dose activity, negative = toxicity, hits mostly cytotoxic;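 further: potency means the concentration at half of the fitted maximal effect; 0% = DMSO wells and -100% = cell-free medium wells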
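IDH1KD HT-1080 cells, 750/well, RPMI + 5% FBS; compound pinned after 2 h settling; 48 h, 37 °C; CellTiter-Glo luminescence; % activity normalised to DMSO and no-cell wells; curves fitted, classed by r2 and efficacy.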
KB-V1 cytotox = kills drug-selected multidrug resistant KB-V1 cells; KB-V1 MDR cells viability, CellTiter-Glo, 72 h; Potency, µM (top dose mostly 46.1 µM), most hits filed as cytotoxic; hit rate 3.4% among 400,000; further: potency means the concentration at half of the fitted maximal effect; nearly all actives have a fitted effect of over 60% in size
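Cytotoxicity via CellTiter-Glo luminescence after 72 h compound exposure at 37 degrees C. Cells: drug-selected KB-V1 line, DMEM phenol-red free plus 10% FBS. Compounds tested at multiple concentrations; normalized data fitted to concentration-effect curves.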
* = called active by the depositor; i = inactive; ? = inconclusive; nt = no result shown; [ ] = dose if it differs, or a comment. Only some compounds are listed: those with a hit (about 8.8% of all), similar ones and a draw of the others. Unless noted, the call rests on the fitted dose curve; in most records, active means well fitted curve in the direction sought with a large enough effect; inconclusive means small, poorly fitted or top-dose-only effect, or another doubt; inactive means no such curve, though single readings can be large; an effect the other way counts as inactive or inconclusive. Unless noted, on the % scale 0 is the no-effect control and ±100 the full control effect.

SMILES	KB-3-1 tox	HT1080NT lethal	IL1B secr inh	HT1080 IDH1KD tx	KB-V1 cytotox
CCOCCCn1c(SC(C)C(=O)NCC2CCCO2)nc2sc(C)c(C)c2c1=O (stereo not drawn)	i	0%	-27	-2%	i
Cc1cc(C)nc(N2CCC(C(=O)NCc3ccco3)CC2)n1	i	10%	-1	7%	16µM*
CC(=O)NC(c1cccs1)c1cc(F)c2cccnc2c1O (stereo not drawn)	10µM*	nt	nt	nt	i
CCCN(CCC)CCNC(=O)C1CCN(Cc2nc(-c3ccc(Cl)cc3)oc2C)CC1	23µM*	-18%	?	-22%	?
COc1ccccc1/C=N/Nc1cc(N(C)C)nc(N(C)C)n1	i	?	-153*	?	i
CC(C)Nc1ncnc2c1cnn2-c1ccc(Cl)cc1	7.3µM*	1%	-58*	-7%	?
CC(=O)c1ccc(N/N=C(/C(N)=O)C2=NC(C)(C)Cc3ccccc32)cc1	i	-6%	-3	-22%	12µM*
CCOc1ccc(N(C)S(=O)(=O)c2ccc(C)c(C(=O)N3CCN(Cc4ccc5c(c4)OCO5)CC3)c2)cc1	?	-5%	-89*	-14%	i
Cc1ccc(N(Cc2cc3ccccc3[nH]c2=O)S(C)(=O)=O)cc1	i	7%	1	-4%	i
Cc1ccc(Nc2c(-c3c[nH]c4ccccc34)nc3ccccn23)cc1	i	nt	nt	nt	i
CC[N+](CC)(CC)CC(=O)Nc1ccc(SC(F)F)cc1	i	2%	-96*	?	i
CN(C)c1ccc(-n2cccc2/C=C/[N+](=O)[O-])cc1	?	6.5µM*	-101*	6.5µM*	?
Cc1ccc(-n2nc(-c3ccccc3)cc2Nc2ccccc2N)cc1	i	16%	-22	16%	i
CC(=O)Nc1ccc(CN(C)CC2CCCN(CCc3cccc(C(F)(F)F)c3)C2)cc1 (stereo not drawn)	i	?	-69*	21µM*	i
Cc1ccc(C(=O)N2CCC(C(=O)Nc3cccc([N+](=O)[O-])c3)CC2)cc1	i	-16%	-15	?	i
Cn1c(CN2CCCC2)nc2cc(NC(=O)C3CCCCC3)ccc21	i	1%	-2	4%	i
COc1cc(Nc2ncc3c(n2)CCN(C(=O)Nc2ccc(C(C)C)cc2)C3)cc(OC)c1OC	?	21µM*	-3	18µM*	?
COc1cc(-c2nnc(-c3ccco3)o2)ccc1OCc1ccccc1	?	-17%	?	-27%	4.1µM*
COc1cccc2sc(NN)nc12	i	-22%	-1	?	i
CCOC(=O)OCC(=O)C1(O)CCC2C3CCC4=CC(=O)CCC4(C)C3C(O)CC21C (stereo not drawn)	?	?	-23	?	i
COc1ccc(CCNC(=O)Cn2nc(C)n3c(cc4occc43)c2=O)cc1OC	i	nt	nt	nt	i
CC(=O)c1cnn(-c2ccc(Cl)cc2)c1C	i	27%	9	21%	?
CC(C)CN1C(=O)C(=O)N(CC(=O)c2ccc3c(c2)CCCC3)C1=O	i	-4%	-14	0%	16µM*
COc1ccc(NS(=O)(=O)c2cc(N/C(=N\S(=O)(=O)c3ccccc3)c3ccc(F)cc3)ccc2Cl)cc1	21µM*	?	-10	?	21µM*
Cc1ccc(CNC(=O)c2ccc3c(c2)NC(=O)C(N2CCOCC2)S3)cc1 (stereo not drawn)	i	-6%	-77*	-31%	i
SMILES	KB-3-1 tox	HT1080NT lethal	IL1B secr inh	HT1080 IDH1KD tx	KB-V1 cytotox
Cc1ccc(NC(=O)Cc2ccccc2Cl)cc1S(=O)(=O)N(C)C	?	-5%	-5	-4%	23µM*
CC(=O)OCCN1c2ccccc2Sc2cnccc21	12µM*	-7%	?	-11%	15µM*
Nc1nc(CCl)nc(N(c2ccccc2)c2ccccc2)n1	?	?	-102*	2.9µM*	16µM*
COCCN(C(=O)Cc1cccs1)C(C(=O)NCc1ccc(OC)cc1)c1ccc(C)cc1 (stereo not drawn)	i	0%	-3	2%	?
Cc1cc(C)n(C(=O)Cn2nc(C)c(Br)c2C)n1	i	19%	17	9%	i
COc1ccc(N(CC(=O)Nc2ccc(C)c(C)c2)S(=O)(=O)c2c(C)n[nH]c2C)cc1	i	-7%	-124*	-11%	?
Cc1ccc(S(=O)(=O)N2CCN(c3nc(-c4ccncc4)nc4ccccc34)CC2)cc1	nt	-11%	nt	-28%	nt
N#Cc1ccccc1COC(=O)c1ccc2c(c1)OCCO2	i	21%	-50*	2%	i
COc1ccc(-c2nc(C(=O)NCCCN3CCOCC3)cc3c2[nH]c2ccccc23)cc1OC	i	-4%	-24	-8%	i
CCOc1ccccc1CNC(=O)c1cc2occc2n1C	i	0%	10	7%	i
COc1ccc(/C=N/N=C/c2ccc(OC)c(OC)c2)cc1OC	i	8%	13	0%	i
Cc1ccc(S(=O)(=O)N2CCN(C(=O)C(C)Cn3nc(C)c(C)c3C)CC2)cc1 (stereo not drawn)	i	21%	15	11%	i
C=C1C=C(C(F)F)n2ncc(C(=O)N3CCN(c4ccccn4)CC3)c2N1	i	nt	nt	nt	i
COc1cc(C(=O)N/C(=C\c2cn(C)c3ccccc23)C(=O)NCCCN2CCOCC2)cc(OC)c1OC	i	2%	27	-1%	i
COc1ccc2[nH]c3c(c2c1)CCN1C(=O)C(CC(=O)NC/C=C(\C)CCC=C(C)C)C[C@H](C(=O)N(C(C)C)C(C)C)[C@@]31C (stereo partly drawn)	?	?	-64*	?	?
CN(C)CCCNc1ncnc2c1cnn2-c1ccccc1	i	11%	0	-12%	?
COc1ccc(C(=O)N(C)CC2CCN(CCc3cccc(C(F)(F)F)c3)CC2)cc1C	i	-8%	-61*	1%	i
